{"source": "PubChem BioAssay (Tox21)", "note": "The source made the active and inactive calls. Where a call stands in place of a potency, no number is given. Calls follow the shape of the full dose curve. Potency is read from the fitted curve at half-maximal effect.", "data": [{"test": "qHTS assay to identify small molecule agonists of the sonic hedgehog signaling (Shh) pathway (AID 1259368); also: nearly all actives have a fitted effect of over 15% in size", "details": "NIH/3T3 Gli1-Luc reporter, luciferase, 24 h; series mostly up to 92.4 µM", "excerpt": "National Center for Advancing Translational Sciences [NCATS]\nNIH Chemical Genomics Center [NCGC]\nU.S. Environmental Protection Agency [EPA]\nNational Institutes of Environmental Health Sciences [NIEHS]\nNational Toxicology Program [NTP]\nThe sonic hedgehog (Shh) pathway is essential for normal embryonic development. Dysregulation of the Shh pathway can cause severe developmental defects in organs. Therefore chemicals that interfere with the pathway are potential developmental toxicants. A cell line designated 3T3Gli1-Luc (DMB/OARSA/CFSAN/FDA, Laurel, MD), a NIH/3T3 derived clone containing stably integrated Gli1-Luc reporter is used to detect chemical interference of the Shh pathway, by changes in the expression of the firefly Luc gene under the control of the Gli1 transcriptional response element. This cell line was used to screen Tox21 libraries for identifying and prioritizing the potential developmental toxicants that interfere Shh pathway.\n3T3 Gli1-Luc cells were dispensed at 2,000 per well in 5uL of culture medium into white solid bottom 1536-well plates (Greiner Bio-One, Monroe, NC) using a Multidrop Combi (Thermo Scientific, Waltham, MA) dispenser. The assay plates were incubated at 37 C and 5% CO2 for 4hr, and then 23nL of compounds dissolved in DMSO and positive control were transferred using a Pintool station (Wako, San Diego, CA). The assay plates were incubated at 37C and 5% CO2 for 24hr. For luciferase read, 4uL of Amplite Luciferase reporter gene assay reagent (AAT Bioquest, Inc. Sunnyvale, CA) was added to each well of the assay plates using Flying Reagent Dispenser (FRD, Aurora Discovery, San Diego, CA) and incubated at room temperature for 30min. The luminescence signal was measured using a ViewLux plate reader (Perkin Elmer, Shelton, CT).", "values": [{"smiles": "C=C1CCC2CC1C2(C)C", "note": "(stereo not given)", "Potency": "inactive"}, {"smiles": "O=C1CCCCCCCCCCOCCCCO1", "Potency": "inactive"}, {"smiles": "Cc1c(C)c2c(c(C)c1OC(=O)CCC(=O)OCCO)CC[C@@](C)(CCC[C@H](C)CCC[C@H](C)CCCC(C)C)O2", "Potency": "inactive"}, {"smiles": "COc1cc(Nc2c(C#N)cnc3cc(OCCCN4CCN(C)CC4)c(OC)cc23)c(Cl)cc1Cl", "Potency": "inactive"}, {"smiles": "CC(C)=CC(=O)C=C(C)C", "Potency": "inactive"}, {"smiles": "COc1ccc(OC(=O)N(CC(=O)O)Cc2ccc(OCCc3nc(-c4ccccc4)oc3C)cc2)cc1", "Potency": "inactive"}, {"smiles": "CCCCOc1ccc(OCCCN2CCOCC2)cc1", "Potency": "inactive"}, {"smiles": "CC(C)(c1ccccc1)c1ccccc1", "Potency": "inactive"}, {"smiles": "CC(=O)c1cc2ccccc2s1", "Potency": "inactive"}, {"smiles": "NCCNCCO", "Potency": "inactive"}, {"smiles": "CCCCC(CC)COP(=O)(O)O", "note": "(stereo not given)", "Potency": "inactive"}, {"smiles": "FC(F)(F)c1ccccc1Cl", "Potency": "inactive"}, {"smiles": "CN(C)CCN1C(=O)c2ccccc2N(C)c2ccccc21", "Potency": "inactive"}, {"smiles": "C=C(C)[C@@H]1CCC2=CCC[C@@H](C)[C@]2(C)C1", "Potency": "inactive"}, {"smiles": "CCOC(=O)c1ccc(C#Cc2ccc3c(c2)C(C)(C)CCS3)nc1", "Potency": "inactive"}, {"smiles": "Cc1cc(C)c(N)cc1C", "Potency": "inactive"}, {"smiles": "CC(C)(O)c1ccc(CNC(=O)c2cccnc2Oc2ccc3nonc3c2)cc1", "Potency": "inactive"}, {"smiles": "CC(=O)Oc1ccc([N+](=O)[O-])cc1CCl", "Potency": "inactive"}, {"smiles": "CC1CC(OC(=O)C(O)c2ccccc2)CC(C)(C)N1C", "note": "(stereo not given)", "Potency": "inactive"}, {"smiles": "c1ccc2sc(SN(C3CCCCC3)C3CCCCC3)nc2c1", "Potency": "inactive"}, {"smiles": "CC1=Nc2ccc3ccccc3c2C1(C)C", "Potency": "inactive"}, {"smiles": "COc1ccccc1NC(=O)c1cc2ccccc2cc1O", "Potency": "inactive"}, {"smiles": "CC(C)C[C@H](NC(=O)[C@H](CCc1ccccc1)NC(=O)CN1CCOCC1)C(=O)N[C@@H](Cc1ccccc1)C(=O)N[C@@H](CC(C)C)C(=O)[C@@]1(C)CO1", "Potency": "inactive"}, {"smiles": "CCCCCCCCN", "Potency": "inactive"}, {"smiles": "Cc1ccc(C(C)(C)O)cc1", "Potency": "inactive"}, {"smiles": "CCOC(C)=O", "Potency": "inactive"}, {"smiles": "OCCOCC#CCOCCO", "Potency": "inactive"}, {"smiles": "CCC(C)(C)OC", "Potency": "inactive"}, {"smiles": "N#CCc1ccc(Cl)cc1Cl", "Potency": "inactive"}, {"smiles": "CCOC(=O)c1ccc(O)c(O)c1", "Potency": "inactive"}, {"smiles": "CCCCCC[C@@H](O)C/C=C\\CCCCCCCC(=O)O", "Potency": "inactive"}, {"smiles": "Cc1ccco1", "Potency": "inactive"}, {"smiles": "O=C(/C=C/c1ccccc1)OCCc1ccccc1", "Potency": "inactive"}, {"smiles": "O=C(O)c1cccc(-c2noc(-c3ccccc3F)n2)c1", "Potency": "inactive"}, {"smiles": "Cc1cccc(O)c1N", "Potency": "inactive"}, {"smiles": "CCC=CC#N", "Potency": "29.7 µM (active)"}, {"smiles": "C/C=C\\C/C=C/CCCCCCCCOC(C)=O", "Potency": "inactive"}, {"smiles": "COC(=O)[C@H]1[C@H]2C[C@@H]3c4[nH]c5cc(OC)ccc5c4CCN3C[C@H]2C[C@@H](OC(=O)/C=C/c2ccc(O)c(OC)c2)[C@@H]1OC", "Potency": "inactive"}, {"smiles": "Oc1cccc(O)c1O", "Potency": "inactive"}, {"smiles": "C[C@@H](O[C@H]1OCCN(Cc2n[nH]c(=O)[nH]2)[C@H]1c1ccc(F)cc1)c1cc(C(F)(F)F)cc(C(F)(F)F)c1", "Potency": "inactive"}]}]}
